Records with an inconclusive call do not appear. Entries that show only a call come without a potency. Active and inactive are the calls of the source. Calls follow the shape of the dose curve; as a rule, active = well fitted inhibition curve with a large enough effect; inconclusive = small, poorly fitted or top-dose-only effect; inactive = flat fitted curve, though single readings scatter.
Potency is read from the fitted curve at half-maximal effect.

For the first assay, the system named is CP194. In words: qHTS profiling for inhibitors of Plasmodium falciparum proliferation (AID 504749). Also: nearly all actives have a fitted effect of over 60% in size. As to conditions: P. falciparum in erythrocytes, SYBR Green DNA, 72 h; series mostly up to 28.7 µM. The method, boiled down:
(§1)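 Parasite proliferation within erythrocytes, 72 h exposure. Endpoint: SYBR Green I fluorescence after overnight lysis at room temperature. Controls: 0.29 uM artemisinin, DMSO.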
(In qHTS, concentration-response curves come from the screen itself.)
For the compound `NS(=O)(=O)c1cc(-c2nn[nH]n2)c(NCc2cccs2)cc1Cl`, the outcome was inactive.
For `Cn1c(=O)c2c(ncn2CCO)n(C)c1=O`, the compound was classed as inactive.
On the same count and under the same terms, as for `Nc1ncnc2c1ncn2[C@@H]1O[C@H](COP(=O)(O)O)[C@@H](O)[C@H]1O`, the entry is “inactive”; as for `COc1ccc(C(=O)N2CCN(CC(=O)N3CCOCC3)CC2)cc1`, “inactive”.
With `C[C@@H]1O[C@@H](OC[C@H]2O[C@@H](Oc3c(-c4ccc(O)c(O)c4)oc4cc(O)cc(O)c4c3=O)[C@H](O)[C@@H](O)[C@@H]2O)[C@H](O)[C@H](O)[C@H]1O`, the call was inactive.
Same read-out and setting: the same measure for `CN1C(C)(C)CCCC1(C)C`: “inactive”.
Still for that read-out and setting: as for `Cc1cccc(C(=O)O)c1O`, the entry is “inactive”; as for `Cc1cc(NC(=O)C2=C(O)c3ccccc3S(=O)(=O)N2C)no1`, “inactive”; as for `NCC1CCC(C(=O)Oc2ccc(CCC(=O)O)cc2)CC1` (stereo not drawn), “inactive”.
On the same count and under the same terms, as for `O=C(O)Cn1c(C(=O)Nc2nc(-c3ccccc3Cl)cs2)cc2ccccc21`, the entry is “inactive”; as for `CC(=O)Nc1ccc(OCCOCCOc2ccc(NC(C)=O)cc2)cc1`, “inactive”.

For another assay, the system named is CP201. The description is as above. The conditions noted are these: P. falciparum in erythrocytes, SYBR Green DNA, 72 h; series mostly up to 28.7 µM. The method, boiled down: as §1
For `CNc1c2c(nn1C)CCCC2`, the result was inactive.
Same read-out and setting: the same measure for `NC(=O)CC[C@@H](N)C(=O)O`: “inactive”; for `Cc1c(C(=O)NCCO)[n+](=O)c2ccccc2n1[O-]`: “inactive”; for `CCCCOC(=O)c1ccc(N)cc1`: “inactive”.
The same measure, in the same setting: the same measure for `CCCCCCCC(=O)OCC(O)CO` (stereo not drawn): “inactive”; for `CCOc1cc(NC(C)=O)ccc1C(=O)OC`: “inactive”; for `C[C@@H](N)C(=O)O`: “inactive”.
Regarding `CC(N)CCCC(C)(C)O` (stereo not drawn), the result was inactive.
`O=C(O)Cc1ccc(CCNS(=O)(=O)c2ccc(Cl)cc2)cc1`: the compound was classed as inactive.
On the same count and under the same terms, the same measure for `COC(=O)c1cccnc1`: “inactive”; for `O=C(Cn1ccnc1[N+](=O)[O-])NCCO`: “inactive”; for `Cc1ccc(S(=O)(=O)NC(=O)NC2CCCCC2)cc1`: “inactive”.
On to `C[N+](C)(C)CC[N+]1(C)Cc2c(Cl)c(Cl)c(Cl)c(Cl)c2C1`, for which the result was inactive.
On the same count and under the same terms, as for `O=C(O)CCC(=O)O`, the entry is “inactive”.
With `NC(=O)NS(=O)(=O)c1ccc(N)cc1`, the call was inactive.
In the case of `O=C(/C=C/c1ccccc1)OCc1ccccc1`, the compound was called inactive.
For `COc1cc(C(=O)NCCCCCC(=O)O)cc(OC)c1OC`, the call was inactive.
Still for that read-out and setting: as for `O[C@@H]1CO[C@H]2[C@@H]1OC[C@@H]2O`, the entry is “inactive”; as for `O=C(O)c1ccc(OCCCOc2ccc(C(=O)O)cc2)cc1`, “inactive”.
Same read-out and setting: the same measure for `CC(=O)NS(=O)(=O)c1ccc(N)cc1`: “inactive”; for `CC(=O)Nc1ccc(C(=O)O)cc1`: “inactive”; for `CC1CCc2cc(F)cc3c(=O)c(C(=O)O)cn1c23` (stereo not drawn): “inactive”.
The same measure, in the same setting: the same measure for `CCc1cccc(CC)c1NC(=O)CN(CC(=O)O)CC(=O)O`: “inactive”.
On to `O=c1[nH]c(=O)c2ccccc2o1`, for which the compound was called inactive.
Regarding `CN/C(=C\[N+](=O)[O-])NCCSCc1csc(CN(C)C)n1`, the call was inactive.
Same read-out and setting: as for `NS(=O)(=O)c1cc(-c2nn[nH]n2)c(NCc2cccs2)cc1Cl`, the entry is “inactive”.
Regarding `Cn1c(=O)c2c(ncn2CCO)n(C)c1=O`, the call was inactive.
Same read-out and setting: the same measure for `Nc1ncnc2c1ncn2[C@@H]1O[C@H](COP(=O)(O)O)[C@@H](O)[C@H]1O`: “inactive”.
Same read-out and setting: the same measure for `COc1ccc(C(=O)N2CCN(CC(=O)N3CCOCC3)CC2)cc1`: “inactive”; for `C[C@@H]1O[C@@H](OC[C@H]2O[C@@H](Oc3c(-c4ccc(O)c(O)c4)oc4cc(O)cc(O)c4c3=O)[C@H](O)[C@@H](O)[C@@H]2O)[C@H](O)[C@H](O)[C@H]1O`: “inactive”; for `CN1C(C)(C)CCCC1(C)C`: “inactive”.
On the same count and under the same terms, as for `Cc1cccc(C(=O)O)c1O`, the entry is “inactive”; as for `Cc1cc(NC(=O)C2=C(O)c3ccccc3S(=O)(=O)N2C)no1`, “inactive”; as for `NCC1CCC(C(=O)Oc2ccc(CCC(=O)O)cc2)CC1` (stereo not drawn), “inactive”.
Turning to `O=C(O)Cn1c(C(=O)Nc2nc(-c3ccccc3Cl)cs2)cc2ccccc21`, the compound was classed as inactive.
With `CC(=O)Nc1ccc(OCCOCCOc2ccc(NC(C)=O)cc2)cc1`, the compound was classed as inactive.

A further assay deals with CP203. The description is as above. The conditions noted are these: P. falciparum in erythrocytes, SYBR Green DNA, 72 h; series mostly up to 28.7 µM. The method, boiled down:
as §1
With `CNc1c2c(nn1C)CCCC2`, the Potency entry was “inactive”.
The same measure, in the same setting: the same measure for `NC(=O)CC[C@@H](N)C(=O)O`: “inactive”; for `Cc1c(C(=O)NCCO)[n+](=O)c2ccccc2n1[O-]`: “inactive”; for `CCCCOC(=O)c1ccc(N)cc1`: “inactive”.
In the case of `CCCCCCCC(=O)OCC(O)CO` (stereo not drawn), the Potency result is “inactive”.
Still for that read-out and setting: as for `CCOc1cc(NC(C)=O)ccc1C(=O)OC`, the entry is “inactive”.
Same read-out and setting: the same measure for `C[C@@H](N)C(=O)O`: 9.53 µM (active); for `CC(N)CCCC(C)(C)O` (stereo not drawn): “inactive”.
The same measure, in the same setting: as for `O=C(O)Cc1ccc(CCNS(=O)(=O)c2ccc(Cl)cc2)cc1`, the entry is “inactive”; as for `COC(=O)c1cccnc1`, “inactive”; as for `O=C(Cn1ccnc1[N+](=O)[O-])NCCO`, “inactive”.
Consider `Cc1ccc(S(=O)(=O)NC(=O)NC2CCCCC2)cc1`, for which the Potency result was “inactive”.
`C[N+](C)(C)CC[N+]1(C)Cc2c(Cl)c(Cl)c(Cl)c(Cl)c2C1`: the Potency result is “inactive”.
`O=C(O)CCC(=O)O`: the Potency result is “inactive”.
On the same count and under the same terms, the same measure for `NC(=O)NS(=O)(=O)c1ccc(N)cc1`: “inactive”; for `O=C(/C=C/c1ccccc1)OCc1ccccc1`: “inactive”; for `COc1cc(C(=O)NCCCCCC(=O)O)cc(OC)c1OC`: “inactive”.
Take `O[C@@H]1CO[C@H]2[C@@H]1OC[C@@H]2O`: the Potency entry is “inactive”.
On the same count and under the same terms, as for `O=C(O)c1ccc(OCCCOc2ccc(C(=O)O)cc2)cc1`, the entry is “inactive”; as for `CC(=O)NS(=O)(=O)c1ccc(N)cc1`, “inactive”.
Same read-out and setting: the same measure for `CC(=O)Nc1ccc(C(=O)O)cc1`: “inactive”.
With `CC1CCc2cc(F)cc3c(=O)c(C(=O)O)cn1c23` (stereo not drawn), the Potency entry is “inactive”.
Still for that read-out and setting: the same measure for `CCc1cccc(CC)c1NC(=O)CN(CC(=O)O)CC(=O)O`: “inactive”.
Take `O=c1[nH]c(=O)c2ccccc2o1`: the Potency entry was “inactive”.
Same read-out and setting: as for `CN/C(=C\[N+](=O)[O-])NCCSCc1csc(CN(C)C)n1`, the entry is “inactive”.
Same read-out and setting: the same measure for `NS(=O)(=O)c1cc(-c2nn[nH]n2)c(NCc2cccs2)cc1Cl`: “inactive”; for `Cn1c(=O)c2c(ncn2CCO)n(C)c1=O`: “inactive”.
On the same count and under the same terms, as for `Nc1ncnc2c1ncn2[C@@H]1O[C@H](COP(=O)(O)O)[C@@H](O)[C@H]1O`, the entry is “inactive”; as for `COc1ccc(C(=O)N2CCN(CC(=O)N3CCOCC3)CC2)cc1`, “inactive”.
With `C[C@@H]1O[C@@H](OC[C@H]2O[C@@H](Oc3c(-c4ccc(O)c(O)c4)oc4cc(O)cc(O)c4c3=O)[C@H](O)[C@@H](O)[C@@H]2O)[C@H](O)[C@H](O)[C@H]1O`, the Potency result was “inactive”.
Regarding `CN1C(C)(C)CCCC1(C)C`, the Potency result is “inactive”.
With `Cc1cccc(C(=O)O)c1O`, the Potency entry is “inactive”.
With `Cc1cc(NC(=O)C2=C(O)c3ccccc3S(=O)(=O)N2C)no1`, the Potency entry was “inactive”.
Still for that read-out and setting: the same measure for `NCC1CCC(C(=O)Oc2ccc(CCC(=O)O)cc2)CC1` (stereo not drawn): “inactive”; for `O=C(O)Cn1c(C(=O)Nc2nc(-c3ccccc3Cl)cs2)cc2ccccc21`: “inactive”.
For `CC(=O)Nc1ccc(OCCOCCOc2ccc(NC(C)=O)cc2)cc1`, the Potency result was “inactive”.

Values taken from PubChem BioAssay (NCATS).
